Out of some 220,000 compounds screened, about 1,500 (0.68%) were called active.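 Rule for the calls: active = Hck-Nef kinase inhibition above about 50% (limit read from the data); inactive = inhibition below that limit.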 Shown is part of a subset that was picked to be rich in actives.

The target of this experiment is Tyrosine-protein kinase HCK (Homo sapiens) (UniProt P08631). Description: Hck:Nef complex kinase activity blockers – biochemical, Z-Lyte FRET, 384-well, Hck-YEEI, primary screen (AID 463187).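 Note: 0% = DMSO with Hck plus Nef and 100% = Hck alone without Nef.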 The following applies: Recombinant Hck-YEEI plus Nef, Z-Lyte FRET kinase assay; at 20 µM; hits give high values.
Tyrosine-protein kinase HCK (Homo sapiens), sequence (P08631 whole entry, looked up): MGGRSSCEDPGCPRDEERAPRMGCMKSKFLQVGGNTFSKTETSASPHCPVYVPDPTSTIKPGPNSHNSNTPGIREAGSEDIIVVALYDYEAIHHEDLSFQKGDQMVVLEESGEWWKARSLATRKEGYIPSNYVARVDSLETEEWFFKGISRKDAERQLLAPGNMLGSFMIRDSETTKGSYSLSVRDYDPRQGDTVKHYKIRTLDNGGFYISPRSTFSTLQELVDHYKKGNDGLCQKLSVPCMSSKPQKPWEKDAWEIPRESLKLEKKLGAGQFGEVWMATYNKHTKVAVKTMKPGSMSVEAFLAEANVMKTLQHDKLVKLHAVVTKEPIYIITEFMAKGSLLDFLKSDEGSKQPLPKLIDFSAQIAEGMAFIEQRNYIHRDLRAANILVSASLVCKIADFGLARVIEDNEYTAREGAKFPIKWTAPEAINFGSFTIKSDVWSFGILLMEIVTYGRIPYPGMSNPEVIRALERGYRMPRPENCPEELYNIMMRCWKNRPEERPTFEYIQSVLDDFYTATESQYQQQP
Broadly, the inhibition is the change of the read-out against control, counted positive when it falls. Consider `Nc1ccc(-c2nnc(-c3ccc(-c4ccccc4)cc3)o2)cc1`, for which the inhibition is 2.48% (inactive). Turning to `CC(=O)Oc1ccc2c(C)c(CC(C)O)c(=O)oc2c1` (stereo not drawn), the inhibition was 81.8% (active). Next, `O=C(N/N=C/c1ccc([N+](=O)[O-])o1)c1cccc(S(=O)(=O)N2CCOCC2)c1`: 18.1% (inactive); `CCOc1cccc(/C=N/N2C(=O)CSC2=S)c1O`: -22.8% (inactive). As for `Cc1ccc2nc(S(=O)(=O)O)[nH]c2c1`, the inhibition is -5.86% (inactive).

On to `Cc1cc(CNC(=O)c2cccc([N+](=O)[O-])c2)c2ccccc2n1`, for which the inhibition was 20.7% (inactive).

In the case of `COc1cccc(CN(C)CC(=O)Nc2ccccc2C(=O)Nc2ccccc2)c1`, the inhibition is 4.04% (inactive). On to `CN(C)C(=O)c1nc2ccc(Cl)cn2c1CN1CCN(c2ncccn2)CC1`, for which the inhibition was 16.5% (inactive).

Regarding `OCCCNc1nccc(-c2cc(Nc3cccc(Cl)c3)ncn2)n1`, the inhibition was 17.4% (inactive).

With `CCc1ccc(CNC(=O)C2CCCN(c3nc4ccccc4o3)C2)cc1` (stereo not drawn), the inhibition is -20.1% (inactive). As for `CCn1c(SCC(=O)Nc2ccc(S(=O)(=O)Nc3onc(C)c3C)cc2)nnc1-c1ccccc1`, the inhibition was 0.636% (inactive). Turning to `CC(=O)NC1C(OCc2ccccc2)OC(COC(C)=O)C(OC(C)=O)C1OC(C)=O` (stereo not drawn), the inhibition was 0.438% (inactive).

Consider `Cc1ccc(-n2ncc3c(=O)n(-c4ccc(C)c(C)c4)c(-c4ccco4)nc32)cc1`, for which the inhibition was -0.384% (inactive). For `O=C(COC(=O)c1ccccc1NC(=O)c1ccco1)Nc1ccc2c(c1)OC(F)(F)O2`, the inhibition is 5.95% (inactive). For the compound `CC(=O)Nc1ccc(OCCC[n+]2cccc(C(=O)[O-])c2)cc1`, the inhibition is 12% (inactive). For `Cc1c(Nc2nc3ccccc3nc2NS(=O)(=O)c2cccs2)c(=O)n(-c2ccccc2)n1C` the value was -1.3% (inactive).

As for `Cc1cc(N)n2nc(-c3ccc(C(C)(C)C)cc3)cc2n1`, the inhibition was 0.862% (inactive). On to `CCOC(=O)COc1cc(OCC(=O)OCC)c2c(=O)cc(-c3ccccc3)oc2c1`, for which the inhibition was -0.0489% (inactive). Next, `Cc1ccc(-c2cc(C(=O)NCc3cn(C)nc3C)c3cc(Br)ccc3n2)cc1`: 50.4% (active).

As for `Cc1nc2nc(SCC(=O)c3ccccc3)[nH]c2cc1Br`, the inhibition was 16.2% (inactive). For the compound `Cc1ncc(CC(=O)n2cc(C(=O)c3cc(Cl)ccc3O)cn2)s1`, the inhibition was 78.7% (active). Take `COc1cccc(Nc2nnc(SCC(=O)N3CC(=O)Nc4ccccc43)s2)c1`: the inhibition is 36.9% (inactive).

Regarding `CN(C)S(=O)(=O)c1cccc(-c2nn(-c3ccccc3)cc2/C=C2\SC(=S)N(CC(=O)O)C2=O)c1`, the inhibition is 56.2% (active). For the compound `Cc1cccc(N2CCN(C(=O)CN(C)S(=O)(=O)c3ccc4c(c3)CCC(=O)N4)CC2)c1C`, the inhibition was 0.348% (inactive). Take `Cc1cccn2c(=O)c3cc(C#N)c(=O)n(CCCN4CCOCC4)c3nc12`: the inhibition is 178% (active). `COC(=O)Cc1cc(=O)oc2c(C)c(O)ccc12`: the inhibition was 58.3% (active). Regarding `CCOC(=O)c1sc(-c2cccc([N+](=O)[O-])c2)cc1N`, the inhibition is 22% (inactive). On to `CC1CCCN(CC(O)COc2ccc3c(c2)OCO3)C1` (stereo not drawn), for which the inhibition was 18.9% (inactive). For `COc1cccc(CNC(=O)CCC2CCCN(Cc3ccc(OC(F)F)cc3)C2)c1` (stereo not drawn) the value was 52.7% (active). In the case of `COC(=O)Cn1c(=NC(=O)c2cc(OC)c(OC)c(OC)c2)sc2cc(OC)ccc21`, the inhibition is -1.02% (inactive). Turning to `Cc1nn(CC(=O)Nc2ccc(N(C)C)cc2)c(C)c1[N+](=O)[O-]`, the inhibition is 4.36% (inactive).

Regarding `Cc1cc(=O)[nH]c(S)c1C#N`, the inhibition was -0.332% (inactive).

Consider `COc1ccccc1N(C)S(=O)(=O)c1ccc(C(=O)NC2CCCCCC2)cc1`, for which the inhibition was 0.492% (inactive). For `Cc1cnc(C(=O)N2CCCC(C(=O)c3ccc(C(F)(F)F)cc3)C2)cn1` (stereo not drawn) the value was 17.7% (inactive); for `COc1ccc(NC(=O)c2oc3ccc(S(=O)(=O)N4CCOCC4)cc3c2C)cc1`, -8.31% (inactive). Regarding `CNC(=S)Nc1ccc([N+](=O)[O-])cc1`, the inhibition is 21.3% (inactive). With `COc1ccc(Cl)cc1S(=O)(=O)N1CCC(O)(c2ccc(Cl)cc2)CC1`, the inhibition was 3.69% (inactive).

For the compound `CCN(CC)c1ccc2oc(=O)c(C)nc2c1`, the inhibition was -14.5% (inactive). Consider `COC(=O)C1=CN(C)C=C(C(=O)OC)C1c1ccc(Cl)cc1Cl`, for which the inhibition is 9.15% (inactive). Next, `N#Cc1c(-c2cccs2)nc(SCC(=O)c2ccc(Br)cc2)[nH]c1=O`: 72.7% (active); `COc1ccc2oc(=O)c(C(=O)O)cc2c1`: -0.521% (inactive); `O=C(CCCCCNC(=O)c1ccccc1)N/N=C/c1ccccc1`: 9.24% (inactive). For `CCn1c(=O)c2cc(C(=O)Nc3cccc(C(C)=O)c3)sc2c2ccccc21` the value was 53.6% (active); for `CC(C)Oc1ccc(C(=O)NC(C)(C)CO)cc1`, 4.72% (inactive); for `COc1ccc(C(=O)n2nc(-c3ccc(Cl)cc3)nc2N)cc1OC`, 81.4% (active). Regarding `CCOc1ccc(CCNC(=O)C2=C(C)C(=O)OC23CCC(C)CC3)cc1OCC` (stereo not drawn), the inhibition was 25.3% (inactive). As to `COC(=O)CN1C(=S)N(c2ccccc2)C(=O)C1CC(=O)Nc1ccc(Cl)cc1` (stereo not drawn), the inhibition was 2.46% (inactive). For `CCOc1ccc(-c2nc(N)ncc2-c2ccccc2OC)c(O)c1` the value was 75.3% (active). For the compound `COc1ccccc1N=Cc1c(O)c2ccccc2oc1=O`, the inhibition was 0.48% (inactive). With `Cc1nn(C)cc1CNC(=O)Nc1ccc(Cl)cc1`, the inhibition was 12.3% (inactive). For `CCOc1ccccc1NC(=O)c1cc(S(=O)(=O)N2CCC3(CC2)OCCO3)ccc1F`, the inhibition is 2.23% (inactive). For `O=C(O)C1C2C=CC(O2)C1C(=O)NCCc1cccc(Cl)c1` (stereo not drawn) the value was 15.6% (inactive); for `CC(=O)c1cccc(NC(=O)c2ccncc2)c1`, -1.38% (inactive). For the compound `Cc1cc(OC(=O)c2ccccc2Cl)ccc1N1C(=O)CCC1=O`, the inhibition is 52.4% (active).

With `N#Cc1c(-c2ccc(F)cc2)cc(C2CC2)nc1SCC(=O)c1cccs1`, the inhibition was 3.07% (inactive). Turning to `Cc1cc(C)c2c(n1)nn1c(N3CCN(c4cccc(Cl)c4)CC3)cc(C)nc21`, the inhibition is 35.2% (inactive). As for `C/C=C(\C)C(=O)N1CC2(CC(c3cccc(NC(=O)CCCCC)c3)=NO2)C[C@@H]1C(N)=O` (stereo partly drawn), the inhibition is 35.8% (inactive).

For `Cc1nn(Cc2ccc(C(=O)N3N=C(C(F)F)CC3(O)C(F)F)cc2)c(C)c1[N+](=O)[O-]` (stereo not drawn), the inhibition was -2.69% (inactive). `COc1ccccc1C(=O)Oc1ccc(N2C(=O)CCC2=O)cc1`: the inhibition was 1.47% (inactive).

In the case of `CCCCn1c(N)c(N(CC)C(=O)/C=C/c2ccco2)c(=O)[nH]c1=O`, the inhibition is -7.95% (inactive).

Take `COc1ccccc1C(=O)Nn1c(-c2cccs2)nc2ccccc2c1=O`: the inhibition was 2.4% (inactive). For `CCCN(CCC)c1ccc(C(O)c2nnc(-c3ccccc3)o2)cc1` (stereo not drawn), the inhibition was -0.222% (inactive). Consider `COc1ccc(NC(=O)COc2ccc(C(=O)OCC(=O)N(C)C3CCS(=O)(=O)C3)cc2OC)cc1` (stereo not drawn), for which the inhibition is -34.5% (inactive). Turning to `Cc1ccc(/C=C/C(=O)Nc2ccc([N+](=O)[O-])c(NC(=O)/C=C/c3ccc(C)o3)c2)o1`, the inhibition is 79.2% (active). `CCCn1c(=NC(C)=O)c(C(=O)OCC)cc2c(=O)n3ccccc3nc21`: the inhibition is 95.9% (active). As for `Cc1ccc(OCCCC(=O)NC(C)c2ccccc2)c(C)c1` (stereo not drawn), the inhibition is -1.04% (inactive). For `O=c1cc(-c2ccccc2)[nH]c2cc(F)ccc12` the value was 2.23% (inactive). On to `CC(C)(C)OC(=O)NCCCCCC(=O)N/N=C/c1coc2ccccc2c1=O`, for which the inhibition is 76.3% (active). For `Cc1ccc(CSc2nnc(-c3cnccn3)n2C)cc1` the value was 20.9% (inactive). `O=C(COc1ccc([N+](=O)[O-])cc1)Nc1ccc(N2CCCC2)cc1`: the inhibition is 1.04% (inactive). For `CCOc1ccc(N2C(=O)Nc3ccccc3C2(O)C(=O)NCc2ccco2)cc1` (stereo not drawn), the inhibition was 20.7% (inactive).

Consider `O=C(NCC1CCCCC1)c1cc(S(=O)(=O)N2CCCCC2)ccc1N1CCOCC1`, for which the inhibition is 19.1% (inactive). Consider `CSCC[C@H](NC(=O)CCCn1nnc2ccccc2c1=O)C(=O)O`, for which the inhibition was 4.6% (inactive). On to `CC(=O)Nc1cc2ccc(OC(C)=O)cc2oc1=O`, for which the inhibition was 23.3% (inactive).

As for `Cc1ccc(-c2nn(-c3ccccc3)cc2/C=C/C(=O)Nc2cccc(S(N)(=O)=O)c2)cc1`, the inhibition is 14.1% (inactive). Take `CCNC(=S)NNC(=O)c1ccc2ncccc2c1`: the inhibition is 27.6% (inactive). On to `COc1cccc(CNC(=O)CCC2CCCN(C(=O)c3ccoc3C)C2)c1` (stereo not drawn), for which the inhibition is 1.1% (inactive). For `Cc1ccc(CN(C)CC(=O)Nc2cccc([N+](=O)[O-])c2)o1` the value was -2.63% (inactive); for `CCOc1cc(C2C(C(=O)OC)=CN(C3CCCC3)C=C2C(=O)OC)cc(Br)c1O`, 1.91% (inactive); for `C=C(C)COc1ccc(-c2nc(N)ncc2-c2ccccc2OC)c(O)c1`, 68.8% (active). Take `CCc1ccc(C(=O)CSc2nnc(C)c(=O)[nH]2)cc1`: the inhibition is 10.1% (inactive). For the compound `Cc1c(NC(=O)/C=C/C(=O)O)cccc1[N+](=O)[O-]`, the inhibition was 0.166% (inactive). On to `Cc1cccn2c(=O)c3cc(C#N)c(=NC(=O)c4cccnc4)n(CC4CCCO4)c3nc12` (stereo not drawn), for which the inhibition is 35.1% (inactive). Consider `CCOc1ccccc1Oc1cn[nH]c1-c1ccc(OC)cc1O`, for which the inhibition was 26.3% (inactive).

`O=C(Cc1c(O)c2ccccc2[nH]c1=O)NCc1ccccc1`: the inhibition is 2.47% (inactive).

For `c1ccc(CSc2nnc(-c3ccco3)c(-c3ccco3)n2)cc1`, the inhibition is 61.4% (active).

In the case of `Cc1ccc(NC(=O)CN(C)CC(=O)Nc2cccc(F)c2)cc1[N+](=O)[O-]`, the inhibition was -0.303% (inactive).

Regarding `Cc1cccn2c(=O)c3cc(C(=O)N4COCC4(C)C)n(C)c3nc12`, the inhibition was 11.2% (inactive).

For the compound `COc1ccc2oc(=O)c(C(=O)N3CCCC3)cc2c1`, the inhibition was 22% (inactive).

On to `O=C(O)Cc1sc(-c2ccccc2)nc1-c1cccs1`, for which the inhibition was -10.1% (inactive).

In the case of `CCn1c(NC(=O)c2ccccc2)c(-c2cccs2)c(=O)c2ccccc21`, the inhibition is -2.03% (inactive). Regarding `CC(=O)Nc1ccc(/C(C)=N/NC(=O)CN(c2ccccc2Br)S(C)(=O)=O)cc1`, the inhibition is 3.92% (inactive).

Turning to `O=C(COC(=O)CSc1nnc(-c2ccc(Cl)cc2)o1)Nc1cc(Cl)cc(Cl)c1`, the inhibition was 3.81% (inactive).

The values above are taken from PubChem BioAssay AID463187 (University of Pittsburgh Molecular Library Screening Center, 2010).
